# Structures can show the parent of a compound that is named as a salt. ± gives the standard deviation of the averaged measurements.
# How the values were obtained:
# [1] = tested on: Saccharomyces cerevisiae BY4741 SeMeCo community; assay: mean cell size (pixel area) (pixels); higher = larger cells; conditions: 10 µM; 24 h; SM minimal medium
# Summary of the method: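 Mean cell pixel area per well was measured in a four-plasmid fluorescent community of Saccharomyces cerevisiae BY4741, where every plasmid complements one auxotrophy and carries a fluorescent marker. Cells from an overnight preculture at OD600 = 1.0 were diluted to OD600 = 0.3 and dispensed at 70 µl into 384-well plates acoustically predosed with drug to a final 10 µM in SM medium. Incubation lasted 24 h, followed by paraformaldehyde fixation, automated confocal imaging and analysis in Harmony. Reported figures are averaged over 3 replicates. Same SeMeCo high-content imaging drug screen: Selleck FDA-approved drugs at 10 µM, 24 h in SM medium, 384-well plates, 3 replicates.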
# [2] = tested on: Saccharomyces cerevisiae BY4741 SeMeCo community; assay: z-score of prototroph abundance vs DMSO median; higher = larger share of this subpopulation than in DMSO controls; conditions: 10 µM; 24 h; SM minimal medium; subpopulation (auxotrophy): Prototroph
# Summary of the method: (§1)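 Cells of a Saccharomyces cerevisiae BY4741 community, carrying four plasmids that each restored one auxotrophy and encoded a distinct fluorescent protein, were pre-grown overnight to OD600 1.0 and diluted to 0.3. A 70 µl volume was added to 384-well plates acoustically predosed with library drugs (10 µM final) and grown 24 h in minimal SM medium. After paraformaldehyde fixation, automated confocal microscopy was used, with single-auxotroph fluorescent strains for thresholds and autofluorescence correction. The abundance of each subpopulation was scored as a z-score against the vehicle-well median.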
# [3] = tested on: Saccharomyces cerevisiae BY4741 SeMeCo community; assay: z-score of subpopulation abundance vs DMSO median, subpopulation auxotrophic for M; higher = larger share of this subpopulation than in DMSO controls; conditions: 10 µM; 24 h; SM minimal medium; subpopulation (auxotrophy): M
# Summary of the method: as §1
# [4] = tested on: Saccharomyces cerevisiae BY4741 SeMeCo community; assay: z-score of subpopulation abundance vs DMSO median, subpopulation auxotrophic for L; higher = larger share of this subpopulation than in DMSO controls; conditions: 10 µM; 24 h; SM minimal medium; subpopulation (auxotrophy): L
# Summary of the method: as §1
# [5] = tested on: Saccharomyces cerevisiae BY4741 SeMeCo community; assay: z-score of subpopulation abundance vs DMSO median, subpopulation auxotrophic for U; higher = larger share of this subpopulation than in DMSO controls; conditions: 10 µM; 24 h; SM minimal medium; subpopulation (auxotrophy): U
# Summary of the method: as §1
# [6] = tested on: Saccharomyces cerevisiae BY4741 SeMeCo community; assay: z-score of subpopulation abundance vs DMSO median, subpopulation auxotrophic for H; higher = larger share of this subpopulation than in DMSO controls; conditions: 10 µM; 24 h; SM minimal medium; subpopulation (auxotrophy): H
# Summary of the method: as §1
# [7] = tested on: Saccharomyces cerevisiae BY4741 SeMeCo community; assay: z-score of subpopulation abundance vs DMSO median, subpopulation auxotrophic for LU; higher = larger share of this subpopulation than in DMSO controls; conditions: 10 µM; 24 h; SM minimal medium; subpopulation (auxotrophy): LU
# Summary of the method: as §1
# [8] = tested on: Saccharomyces cerevisiae BY4741 SeMeCo community; assay: z-score of subpopulation abundance vs DMSO median, subpopulation auxotrophic for LM; higher = larger share of this subpopulation than in DMSO controls; conditions: 10 µM; 24 h; SM minimal medium; subpopulation (auxotrophy): LM
# Summary of the method: as §1
# [9] = tested on: Saccharomyces cerevisiae BY4741 SeMeCo community; assay: z-score of subpopulation abundance vs DMSO median, subpopulation auxotrophic for HM; higher = larger share of this subpopulation than in DMSO controls; conditions: 10 µM; 24 h; SM minimal medium; subpopulation (auxotrophy): HM
# Summary of the method: as §1
# [10] = tested on: Saccharomyces cerevisiae BY4741 SeMeCo community; assay: z-score of subpopulation abundance vs DMSO median, subpopulation auxotrophic for HU; higher = larger share of this subpopulation than in DMSO controls; conditions: 10 µM; 24 h; SM minimal medium; subpopulation (auxotrophy): HU
# Summary of the method: as §1
# [11] = tested on: Saccharomyces cerevisiae BY4741 SeMeCo community; assay: z-score of subpopulation abundance vs DMSO median, subpopulation auxotrophic for UM; higher = larger share of this subpopulation than in DMSO controls; conditions: 10 µM; 24 h; SM minimal medium; subpopulation (auxotrophy): UM
# Summary of the method: as §1
# [12] = tested on: Saccharomyces cerevisiae BY4741 SeMeCo community; assay: z-score of subpopulation abundance vs DMSO median, subpopulation auxotrophic for HL; higher = larger share of this subpopulation than in DMSO controls; conditions: 10 µM; 24 h; SM minimal medium; subpopulation (auxotrophy): HL
# Summary of the method: as §1
# [13] = tested on: Saccharomyces cerevisiae BY4741 SeMeCo community; assay: z-score of subpopulation abundance vs DMSO median, subpopulation auxotrophic for HLU; higher = larger share of this subpopulation than in DMSO controls; conditions: 10 µM; 24 h; SM minimal medium; subpopulation (auxotrophy): HLU
# Summary of the method: as §1
# [14] = tested on: Saccharomyces cerevisiae BY4741 SeMeCo community; assay: z-score of subpopulation abundance vs DMSO median, subpopulation auxotrophic for HLM; higher = larger share of this subpopulation than in DMSO controls; conditions: 10 µM; 24 h; SM minimal medium; subpopulation (auxotrophy): HLM
# Summary of the method: as §1
# [15] = tested on: Saccharomyces cerevisiae BY4741 SeMeCo community; assay: z-score of subpopulation abundance vs DMSO median, subpopulation auxotrophic for HUM; higher = larger share of this subpopulation than in DMSO controls; conditions: 10 µM; 24 h; SM minimal medium; subpopulation (auxotrophy): HUM
# Summary of the method: as §1
# [16] = tested on: Saccharomyces cerevisiae BY4741 SeMeCo community; assay: z-score of subpopulation abundance vs DMSO median, subpopulation auxotrophic for LUM; higher = larger share of this subpopulation than in DMSO controls; conditions: 10 µM; 24 h; SM minimal medium; subpopulation (auxotrophy): LUM
# Summary of the method: as §1
# [17] = tested on: Saccharomyces cerevisiae BY4741 SeMeCo community; assay: z-score of subpopulation abundance vs DMSO median, subpopulation auxotrophic for HLUM; higher = larger share of this subpopulation than in DMSO controls; conditions: 10 µM; 24 h; SM minimal medium; subpopulation (auxotrophy): HLUM
# Summary of the method: as §1
SMILES,mean cell size [1],z-score of prototroph abundance [2],z-score of subpopulation abundance [3],z-score of subpopulation abundance [4],z-score of subpopulation abundance [5],z-score of subpopulation abundance [6],z-score of subpopulation abundance [7],z-score of subpopulation abundance [8],z-score of subpopulation abundance [9],z-score of subpopulation abundance [10],z-score of subpopulation abundance [11],z-score of subpopulation abundance [12],z-score of subpopulation abundance [13],z-score of subpopulation abundance [14],z-score of subpopulation abundance [15],z-score of subpopulation abundance [16],z-score of subpopulation abundance [17]
C[N+]1(C)CCC(=C(c2ccccc2)c2ccccc2)CC1 [Diphemanil Methylsulfate],12.6 ± 0.23,-0.15,1.5,-0.56,0,-0.27,-0.26,0.34,0.58,-0.13,0.25,-0.17,-0.19,-0.02,0.68,0.41,-0.18
CC(C)[N+](C)(CCOC(=O)C1c2ccccc2Oc2ccccc21)C(C)C [Propantheline bromide],12.5 ± 0.22,0.94,1.26,-0.57,-0.28,0.9,-0.92,-0.04,0.76,-0.76,-1.12,-0.65,-1.23,-0.74,-1.29,-1.5,-0.56
CC1(C)S[C@@H]2[C@H](NC(=O)[C@H](NC(=O)N3CCN(S(C)(=O)=O)C3=O)c3ccccc3)C(=O)N2[C@H]1C(=O)O [Mezlocillin Sodium],12.5 ± 0.21,0.2,-0.07,0.24,0,0.1,0.6,-0.38,-0.71,0.3,-0.36,-0.55,0.28,-0.19,-0.29,-0.16,-0.69
Oc1ccc(C2CNCCc3c2cc(O)c(O)c3Cl)cc1 (configuration not stated) [Fenoldopam mesylate],12.9 ± 0.26,0.87,1.31,-1.59,-1.92,,-1.75,2.31,1.58,-0.06,-1.9,0.16,-0.29,0.63,-0.92,-1.22,1.24
CO/N=C(\C(=O)N[C@@H]1C(=O)N2C(C(=O)O)=CCS[C@H]12)c1csc(N)n1 [Ceftizoxime],12.47 ± 0.084,0.78,0.26,-0.19,-0.63,,-0.12,-0.02,-0.82,-0.76,-0.98,-0.85,-1.12,-0.37,-1.23,-0.44,-0.49
Nc1ccc(S(=O)(=O)Nc2ncccn2)cc1 [Sodium sulfadiazine],12.42 ± 0.059,-0.25,0.4,0.56,0.32,-0.33,0.3,0.18,0.17,-0.58,-0.13,0.08,0.17,-0.23,-0.68,0.15,0.02
CC[C@@]1(O)C(=O)OCc2c1cc1n(c2=O)Cc2cc3cc(O)ccc3nc2-1 [(S)-10-Hydroxycamptothecin],12.41 ± 0.077,0.14,0.87,1.09,-1.66,0.82,-0.98,1.48,0.81,-1.09,-0.98,0.62,0.14,0.07,-0.24,0.42,-0.28

# Reference: the supplement of paper PMC8975748
